The list is not random: actives were taken first. Their share in the collection is about 1.6%.
KCNQ2 pot: KCNQ2 (rat) channel potentiation. O88943. CHO-K1 KCNQ2, FluxOR thallium flux fluorescence; stronger effect = higher value. B-score at 10 µM. 0.54% of 310,000 active. AID 2239;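 active means fluorescence ratio B-score at least 3 SD of library B-scores, with initial fluorescence B-score within 3 of them, cut at about 5.3 in these data; same plate scores as AID 2156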;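 further: B-score of peak minus minimum over baseline fluorescence ratio after K+ and Tl+ stimulus; positive B-score means potentiation of KCNQ2 with more thallium influx and brighter signal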
KCNQ2 block: blocks the rat KCNQ2 potassium channel. O88943. CHO-K1 KCNQ2, FluxOR thallium flux, 20 min; stronger effect = lower value. B-score at 10 µM. 1.1% of 310,000 active. AID 2156;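 active means fluorescence ratio B-score at most minus 3 library SDs, with starting brightness B-score within 2 library SDs, cut at about -5.5 in these data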
* hit, by the source's call.

How did CCCS(=O)(=O)N1CCN(Cc2c[nH]c3ccccc23)CC1 do in these assays?
KCNQ2 block: inactive

Results for CC(C)(C)c1nc(SCC(=O)N2CCCC2)c2ccccc2n1 ?
KCNQ2 pot: 5.1; KCNQ2 block: inactive

How did Cc1noc(C)c1C(=O)OCC(=O)c1c[nH]c2ccccc12 do in these assays?
KCNQ2 block: inactive

What do the screens show for `Cc1cc2oc(=O)cc(CN3CCc4ccccc43)c2cc1Cl`?
KCNQ2 pot: -6.4; KCNQ2 block: -6.4*

Results for CC1(CCc2ccccc2)NC(=S)N(c2ccc(Cl)cc2)N1 (stereo not drawn) ?
KCNQ2 block: inactive

What do the screens show for `N#C/C(=C\c1ccc([N+](=O)[O-])cc1)C(=O)NCCCn1ccnc1`?
KCNQ2 pot: -5.6; KCNQ2 block: -5.6*

Results for Cc1ccc(C)c(OCc2nc3ccccc3[nH]2)c1 ?
KCNQ2 block: inactive

Results for CC(=O)N(CC(=O)O)c1ccccc1 ?
KCNQ2 pot: 0.66; KCNQ2 block: inactive

How did COc1ccc(/C=C/C(=O)N2CCN(c3ccccn3)CC2)c(OC)c1OC do in these assays?
KCNQ2 pot: 0.57; KCNQ2 block: inactive

What do the screens show for `Clc1ccc(OCCN2CCN(c3ncnc4sccc34)CC2)cc1`?
KCNQ2 pot: -6; KCNQ2 block: -6*

What do the screens show for `C/C(CC(=O)N(C(C)C)C(C)C)=N\NC(=O)c1ccccc1Br`?
KCNQ2 pot: 0.96; KCNQ2 block: inactive

What do the screens show for `c1ccc2c(Nc3nc4c(s3)CCCC4)cccc2c1`?
KCNQ2 pot: -7.4; KCNQ2 block: -7.4*

How did CC(C)CC(=O)NC(=S)Nc1ccc(NC(=O)c2ccco2)cc1 do in these assays?
KCNQ2 pot: 1.7; KCNQ2 block: inactive

Results for COc1cc(SC)ccc1C(=O)NCCCn1ccnc1 ?
KCNQ2 block: inactive

What do the screens show for `CCOc1ccc(NC(=O)c2c[nH]n3c(=O)cc(C4CCN(C(=O)OC(C)(C)C)CC4)nc23)cc1`?
KCNQ2 pot: 8.6*; KCNQ2 block: inactive

How did c1ccc(Nc2c3c(nc4ccccc24)CCC3)cc1 do in these assays?
KCNQ2 pot: 1.1; KCNQ2 block: inactive

Results for COc1cc2c(cc1OC)CN(c1nc(-c3cccnc3)nc3ccccc13)CC2 ?
KCNQ2 block: inactive

What do the screens show for `O=C(Nc1nc2ccccc2s1)C1CCCN1S(=O)(=O)c1ccc(Cl)cc1` (stereo not drawn)?
KCNQ2 pot: -5.6; KCNQ2 block: -5.6*

How did O=c1c(-c2cccc([N+](=O)[O-])c2)[n+]([O-])c2ccccc2n1O do in these assays?
KCNQ2 pot: 1.2; KCNQ2 block: inactive

How did Cc1cccc(NC(=O)CCCc2ccccc2)c1 do in these assays?
KCNQ2 block: inactive

How did O=C(N1CCCCC1)N1CCN(S(=O)(=O)c2ccccc2)CC1 do in these assays?
KCNQ2 block: inactive

What do the screens show for `Cc1ccc(S(=O)(=O)N2C(=O)CCC2C(=O)O/N=C(\N)c2ccc([N+](=O)[O-])cc2)cc1` (stereo not drawn)?
KCNQ2 block: inactive

How did Cc1c(Cl)ccc2c(C(=O)NCCN3CCCCC3)cc(-c3ccccn3)nc12 do in these assays?
KCNQ2 block: inactive

Results for O=C(CSC1CCCCC1)Nc1ccccc1Br ?
KCNQ2 pot: 6.9*; KCNQ2 block: inactive

What do the screens show for `COc1cc(/C=C/c2ccc3cccc(O)c3n2)cc(Br)c1OC`?
KCNQ2 block: inactive

What do the screens show for `CCC(CC)C(=O)Oc1c(Sc2ccccc2[N+](=O)[O-])c(C)nn1C(C)(C)C`?
KCNQ2 pot: -6; KCNQ2 block: -6*

What do the screens show for `O=C(c1ccco1)N(Cc1ccc(Cl)cc1)Cc1ccco1`?
KCNQ2 block: inactive

How did O=C(OCN1C(=O)c2ccccc2C1=O)c1ccc(Cl)nc1 do in these assays?
KCNQ2 block: inactive

How did CCc1ccc(NC(=O)Cn2nc(C(=O)O)c3ccccc3c2=O)cc1 do in these assays?
KCNQ2 block: inactive

What do the screens show for `O=C(CN1C(=O)COc2ccc(S(=O)(=O)N3CCCC3)cc21)NC1CC1`?
KCNQ2 block: inactive

How did CC(C)Cn1c(-c2ccco2)csc1=Nc1cccnc1 do in these assays?
KCNQ2 pot: -6.3; KCNQ2 block: -6.3*

Results for COc1ccc(CN(C)C(=O)c2ccc(NS(=O)(=O)c3ccc(F)cc3)cc2)c(OC)c1OC ?
KCNQ2 block: inactive

What do the screens show for `O=C(CSc1nnc(-c2cc3ccccc3cc2O)n1Cc1ccco1)c1ccc(F)cc1`?
KCNQ2 pot: -5.9; KCNQ2 block: -5.9*

What do the screens show for `CC(C)(C)NC(=O)COC(=O)CCC(=O)c1cccs1`?
KCNQ2 pot: 1.8; KCNQ2 block: inactive

What do the screens show for `Cc1ccccc1CSCCNC(=O)CSCc1ccc([N+](=O)[O-])cc1`?
KCNQ2 pot: -6.4; KCNQ2 block: -6.4*

Results for Cc1c(C(=O)N2CCCCC2)c(S(=O)(=O)N2CCC(C)CC2)c(C)n1C ?
KCNQ2 block: inactive

How did CCn1c(CC(=O)Nc2cccc(Cl)c2Cl)nnc1SCCOc1ccc(OC)cc1 do in these assays?
KCNQ2 pot: -6.1; KCNQ2 block: -6.1*

How did COc1ccc(CC(=O)Nn2c(-c3ccccc3)nc3ccccc3c2=O)cc1 do in these assays?
KCNQ2 pot: 9.9*; KCNQ2 block: inactive

How did O=C(c1ccc(Cl)c(Cl)c1)N1CCC(=O)N(C(COCc2ccccc2)Cc2ccccc2)CC1 (stereo not drawn) do in these assays?
KCNQ2 pot: -5.8; KCNQ2 block: -5.8*

How did CNC(=S)Nc1sc2c(c1C(=O)OC)CCC2 do in these assays?
KCNQ2 pot: 5.6*; KCNQ2 block: inactive

Results for N=c1n(CCN2CCCC2)c2ccccc2n1CC(O)c1ccco1 (stereo not drawn) ?
KCNQ2 pot: 0.01; KCNQ2 block: inactive

Results for COCCNC(=S)Nc1ccccc1Cc1ccccc1 ?
KCNQ2 block: inactive

Results for Cc1ccc2c(c1)N(C(=O)CCC(=O)NCc1cccc(Cl)c1)CC(C)O2 (stereo not drawn) ?
KCNQ2 pot: -5.7; KCNQ2 block: -5.7*

Results for COC(=O)c1c(C)nc2nonc2c1N ?
KCNQ2 pot: 1.9; KCNQ2 block: inactive

What do the screens show for `CC1(C)C2CCC1(C)C(OC(=O)CC(=O)O)C2` (stereo not drawn)?
KCNQ2 pot: -8.2; KCNQ2 block: -8.2*

Results for COc1ccc(Cl)cc1C(=O)OCC(=O)NCCNC(=O)COC(=O)c1cc(Cl)ccc1OC ?
KCNQ2 block: inactive

Results for CC1(C)C2CC=C(/C=N/NC(=O)c3ccccc3Br)C1C2 (stereo not drawn) ?
KCNQ2 block: inactive

Results for Cc1ccc(C)c(N2CCN(S(=O)(=O)c3c(C(=O)N4CCCCC4)c(C)n(C)c3C)CC2)c1 ?
KCNQ2 block: inactive

Results for CCOc1ccc(NS(=O)(=O)c2ccc(C(=O)NC3CCC(O)CC3)cc2)cc1 (stereo not drawn) ?
KCNQ2 pot: 2.3; KCNQ2 block: inactive

Results for CCN(CC)C(=O)Cn1c(=O)oc2ccccc21 ?
KCNQ2 block: inactive

How did CCOC(=O)C1CCCN(CC(=O)NC2=Nc3ccccc3N=C(C)C2c2ccccc2)C1 (stereo not drawn) do in these assays?
KCNQ2 block: inactive
